# Experimental data as given in PubChem BioAssay (EPA / NIEHS).
# Records with an inconclusive call do not appear. More than one record can exist for a structure, and the calls need not agree. The source made the active and inactive calls. Rule for the calls, unless noted: active = hit-call score of the fitted dose curve at least 0.9, where 1 is the maximum; inactive = score below 0.9.
# Columns and labels:
# [1] = read-out: Interleukin-1 alpha (IL1a), IL1A (gene 3552); assay: BSK_LPS_IL1a: BioMAP Diversity Plus: LPS Assay for Interleukin-1 alpha (IL1a) Biomarker Activity (AID 2283080); settings: primary human HUVEC with PBMC; actives raise or lower the signal
# Procedure, shortened: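 Human umbilical vein endothelial cells co-cultured with PBMC and stimulated with LPS; IL-1a measured by ELISA 24 h after dosing. Bidirectional fitting against DMSO; cytotoxicity checked by SRB staining in parallel cultures.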
# [2] = read-out: Monocyte Chemoattractant Protein-1 (MCP1), CCL2 (gene 6347); assay: BSK_LPS_MCP1: BioMAP Diversity Plus: LPS Assay for Monocyte Chemoattractant Protein-1 (MCP1) Biomarker Activity (AID 2283081); settings: primary human HUVEC with PBMC; actives raise or lower the signal;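 for AC50: secreted MCP-1 protein quantified by ELISA in culture supernatant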
# Procedure, shortened: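 Human umbilical vein endothelial cells co-cultured with PBMC, LPS-stimulated; secreted MCP-1 measured by ELISA 24 h after compound addition. Bidirectional curve fitting against DMSO baseline; SRB total-protein staining in parallel cultures for cytotoxicity.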
# [3] = BSK_LPS_PGE2: BioMAP Diversity Plus: LPS Assay for Prostaglandin E2 (PGE2) Biomarker Activity (AID 2283082); settings: primary human HUVEC with PBMC; actives raise or lower the signal
# Procedure, shortened: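 PGE2 release measured by ELISA in an LPS-activated co-culture of human umbilical vein endothelial cells and peripheral blood mononuclear cells, read at 24 h post-dosing. DMSO served as baseline for bidirectional curve fitting.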
# [4] = read-out: Macrophage colony-stimulating factor (MCSF), CSF1 (gene 1435); assay: BSK_LPS_MCSF: BioMAP Diversity Plus: LPS Assay for Macrophage colony-stimulating factor (MCSF) Biomarker Activity (AID 2283083); settings: primary human HUVEC with PBMC; actives raise or lower the signal
# Procedure, shortened: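 HUVEC–PBMC co-culture, M-CSF measured by ELISA 24 h after chemical dosing. Fitted in both directions relative to DMSO as negative control; overt cytotoxicity assessed by SRB total-protein staining in parallel cultures.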
# [5] = read-out: Tissue Factor, F3 (gene 2152); assay: BSK_LPS_TissueFactor: BioMAP Diversity Plus: LPS Assay for Tissue Factor Biomarker Activity (AID 2283084); settings: primary human HUVEC with PBMC; actives raise or lower the signal
# Procedure, shortened: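 Human umbilical vein endothelial cells co-cultured with PBMC were dosed with compound. Cell-surface CD142 was measured by ELISA 24 h later. Activity was fitted bidirectionally against DMSO, with SRB total-protein staining in parallel cultures for cytotoxicity.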
# [6] = read-out: Tumor necrosis factor (Homo sapiens) (UniProt P01375); assay: BSK_LPS_TNFa: BioMAP Diversity Plus: LPS Assay for Tumour Necrosis Factor alpha (TNFa) Biomarker Activity (AID 2283085); settings: primary human HUVEC with PBMC; actives raise or lower the signal;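 for AC50: TNFa protein level quantified by ELISA in the co-culture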
# Procedure, shortened: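 TNFa was quantified by ELISA in LPS-activated co-cultures of human endothelial cells and PBMC, 24 h post-dosing. Both increases and decreases versus DMSO were fitted.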
# [7] = read-out: Vascular cell adhesion molecule 1 (VCAM1), VCAM1 (gene 7412); assay: BSK_LPS_VCAM1: BioMAP Diversity Plus: LPS Assay for Vascular cell adhesion molecule 1 (VCAM1) Biomarker Activity (AID 2283086); settings: primary human HUVEC with PBMC; actives raise or lower the signal
# Procedure, shortened: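 VCAM-1 quantified by ELISA in an LPS-activated co-culture of human endothelial cells and peripheral blood mononuclear cells, read 24 h post-treatment. Fitted in both directions versus DMSO; parallel SRB staining flags overt cytotoxicity.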
# CD38, CD38 (gene 952) = assay: BSK_SAg_CD38: BioMAP Diversity Plus: SAg Assay for CD38 Biomarker Activity (AID 2283087); settings: primary human HUVEC with PBMC; actives raise or lower the signal
# Procedure, shortened: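 CD38 quantified by ELISA (fluorescence) in a superantigen-activated endothelial cell–PBMC co-culture at 24 h post-dose. Activity fitted in both directions relative to DMSO; parallel SRB and Alamar Blue cytotoxicity read-outs.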
# CD40, CD40 (gene 958) = assay: BSK_SAg_CD40: BioMAP Diversity Plus: SAg Assay for CD40 Biomarker Activity (AID 2283088); settings: primary human HUVEC with PBMC; actives raise or lower the signal
# Procedure, shortened: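 HUVEC plus PBMC co-culture, superantigen-activated, with CD40 read by ELISA 24 h after dosing. Curves fitted in both directions against DMSO. Overt cytotoxicity checked by parallel SRB total-protein staining.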
# CD69, CD69 (gene 969) = assay: BSK_SAg_CD69: BioMAP Diversity Plus: SAg Assay for CD69 Biomarker Activity (AID 2283089); settings: primary human HUVEC with PBMC; actives raise or lower the signal;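 for AC50: cell surface CD69 protein quantified by ELISA with fluorescence detection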
# Procedure, shortened: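 HUVEC co-cultured with PBMC were dosed with chemical, and CD69 was measured by ELISA with fluorescence read-out 24 h later. Bidirectional curve fitting used DMSO as negative control and activity baseline.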
# [8] = read-out: Monocyte Chemoattractant Protein-1 (MCP1), CCL2 (gene 6347); assay: BSK_SAg_MCP1: BioMAP Diversity Plus: SAg Assay for Monocyte Chemoattractant Protein-1 (MCP1) Biomarker Activity (AID 2283090); settings: primary human HUVEC with PBMC; actives raise or lower the signal
# Procedure, shortened: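 Values derive from bidirectional fitting of ELISA-measured MCP1 against DMSO controls. Readings were taken 24 h after dosing human vascular endothelial cells co-cultured with peripheral blood mononuclear cells under superantigen stimulation.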
# [9] = read-out: E-selectin (Homo sapiens) (UniProt P16581); assay: BSK_SAg_Eselectin: BioMAP Diversity Plus: SAg Assay for Eselectin Biomarker Activity (AID 2283091); settings: primary human HUVEC with PBMC; actives raise or lower the signal
# Procedure, shortened: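 Human umbilical vein endothelial cells co-cultured with peripheral blood mononuclear cells, SAg system. E-selectin is measured by ELISA 24 h after dosing and fitted bidirectionally against DMSO. Cytotoxicity is checked by SRB staining of parallel cultures.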
# [10] = BSK_SAg_PBMCCytotoxicity: PBMC Cytotoxicity Assessment in the BioMAP Diversity Plus: SAg Assay (AID 2283093); settings: primary human HUVEC with PBMC;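 note: PBMC viability measured as Alamar Blue reduction fluorescence at 546/580 nm; fitted both ways against DMSO so a hit may be loss or gain of signal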;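 for AC50: PBMC superantigen activated with SEB plus TSST-1 one hour after compound addition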
# Procedure, shortened: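 Alamar Blue reduction (6 h, 546/580 nm) reports PBMC cytotoxicity after 90 h superantigen activation (SEB, TSST-1; 20 ng/mL final each) with 1 h compound pre-treatment. Gain or loss of signal fitted versus DMSO.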
# [11] = read-out: Interleukin-8 (IL8), CXCL8 (gene 3576); assay: BSK_SAg_IL8: BioMAP Diversity Plus: SAg Assay for Interleukin-8 (IL8) Biomarker Activity (AID 2283094); settings: primary human HUVEC with PBMC; actives raise or lower the signal
# Procedure, shortened: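 ELISA readout of IL-8 from a superantigen-activated endothelial/PBMC primary human co-culture, taken 24 h post-dosing and fitted in both directions against DMSO; parallel SRB total-protein staining flags overt cytotoxicity.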
# [12] = BSK_SAg_Proliferation: Cell Proliferation Assessment in the BioMAP Diversity Plus: SAg Assay (AID 2283095); settings: primary human HUVEC with PBMC;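 note: relative cell number as total protein by SRB absorbance in sub-confluent culture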
# Procedure, shortened: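 Relative cell number in the endothelial cell/PBMC co-culture was quantified at 96 h by SRB staining (0.1% SRB, 10% TCA fixation, read at 560 nm). Curves were fitted in both directions relative to DMSO baseline.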
# [13] = BSK_SAg_SRB: Viability Assessment in the BioMAP Diversity Plus: SAg Assay (AID 2283096); settings: primary human HUVEC with PBMC;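 note: cells read one day after compound addition; hits may be either gain or loss of signal compared with DMSO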
# Procedure, shortened: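 This overt-cytotoxicity endpoint quantifies protein in human endothelial/PBMC co-cultures at 24 h using SRB absorbance (560 nm) after trichloroacetic acid fixation. Values reflect signal change from the DMSO negative control, fitted bidirectionally.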
# [14] = molecular target: human CYP2D6, CYP2D6 (gene 1565) (UniProt P10635); assay: NVS_ADME_hCYP2D6: NovaScreen (NVS) CYP450-related Enzyme Activity (ADME) Assay for human CYP2D6 (AID 2283107; active = hit-call score of the fitted dose curve at least 0.9, where 1 is the maximum)
# human CYP2D6, CYP2D6 (gene 1565), sequence (P10635 whole entry, looked up): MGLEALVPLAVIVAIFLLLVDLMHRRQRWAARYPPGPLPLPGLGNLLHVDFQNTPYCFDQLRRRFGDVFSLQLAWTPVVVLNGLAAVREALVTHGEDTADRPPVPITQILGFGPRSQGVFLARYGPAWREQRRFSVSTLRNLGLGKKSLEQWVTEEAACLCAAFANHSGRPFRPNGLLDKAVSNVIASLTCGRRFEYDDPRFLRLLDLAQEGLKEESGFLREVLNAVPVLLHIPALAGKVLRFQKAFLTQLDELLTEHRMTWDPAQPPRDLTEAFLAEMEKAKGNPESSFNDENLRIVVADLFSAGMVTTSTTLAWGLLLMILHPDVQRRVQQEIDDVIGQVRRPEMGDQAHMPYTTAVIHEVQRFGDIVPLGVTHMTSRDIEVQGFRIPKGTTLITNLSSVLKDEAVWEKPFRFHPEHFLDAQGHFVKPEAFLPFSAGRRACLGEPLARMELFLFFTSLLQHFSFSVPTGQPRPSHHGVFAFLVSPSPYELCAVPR
# Procedure, shortened: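 Cell-free assay using recombinant human CYP2D6 expressed in insect cells, with a fluorogenic substrate read after 1 h. Primary screen in duplicate at 10 uM; actives followed up in concentration series. Loss of signal fitted relative to acetonitrile.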
# [15] = molecular target: Cytochrome P450 2C19 (Homo sapiens) (UniProt P33261); assay: NVS_ADME_hCYP2C19: NovaScreen (NVS) CYP450-related Enzyme Activity (ADME) Assay for human CYP2C19 (AID 2283113; active = hit-call score of the fitted dose curve at least 0.9, where 1 is the maximum;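 note: potency for inhibition seen as loss of fluorescent signal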)
# Procedure, shortened: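 Cell-free recombinant human CYP2C19 from insect cells, fluorescent substrate; activity read by fluorescence intensity 1 h after dosing. Primary screen in duplicate at 10 uM; actives retested in concentration series. Signal loss versus acetonitrile negative control.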
# E-selectin (Homo sapiens), sequence (P16581 whole entry, looked up): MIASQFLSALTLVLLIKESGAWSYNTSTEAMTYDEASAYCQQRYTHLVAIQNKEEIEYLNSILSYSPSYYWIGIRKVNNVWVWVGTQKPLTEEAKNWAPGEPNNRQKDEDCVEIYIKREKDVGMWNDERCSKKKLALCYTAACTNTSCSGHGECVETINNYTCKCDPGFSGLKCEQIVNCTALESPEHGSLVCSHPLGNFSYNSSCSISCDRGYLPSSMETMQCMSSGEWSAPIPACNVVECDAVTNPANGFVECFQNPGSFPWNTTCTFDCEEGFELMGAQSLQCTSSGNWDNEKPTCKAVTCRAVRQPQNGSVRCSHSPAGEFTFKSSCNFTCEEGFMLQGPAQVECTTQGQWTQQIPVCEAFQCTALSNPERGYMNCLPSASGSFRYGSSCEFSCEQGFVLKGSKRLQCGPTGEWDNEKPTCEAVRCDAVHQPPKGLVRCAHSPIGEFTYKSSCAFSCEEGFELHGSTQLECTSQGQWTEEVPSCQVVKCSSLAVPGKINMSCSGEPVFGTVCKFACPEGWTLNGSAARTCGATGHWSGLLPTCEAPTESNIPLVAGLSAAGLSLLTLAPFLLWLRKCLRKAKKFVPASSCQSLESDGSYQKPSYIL
# Tumor necrosis factor (Homo sapiens), sequence (P01375 whole entry, looked up): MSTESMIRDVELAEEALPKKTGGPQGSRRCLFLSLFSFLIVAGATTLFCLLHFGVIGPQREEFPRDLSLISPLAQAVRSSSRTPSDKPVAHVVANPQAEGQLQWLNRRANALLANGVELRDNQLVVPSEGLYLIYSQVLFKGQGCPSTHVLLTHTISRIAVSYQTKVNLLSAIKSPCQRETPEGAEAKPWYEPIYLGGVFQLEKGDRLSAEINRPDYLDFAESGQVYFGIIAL
smiles,measurement,setting,value
CN1C(=O)N(C)C(O)C1O (configuration not stated),outcome,[1],inactive
same,outcome,[2],inactive
same,outcome,[3],inactive
same,outcome,[4],inactive
same,outcome,[5],inactive
same,outcome,[6],inactive
same,outcome,[7],inactive
same,outcome,"CD38, CD38 (gene 952)",inactive
same,outcome,"CD40, CD40 (gene 958)",inactive
same,outcome,"CD69, CD69 (gene 969)",inactive
same,outcome,[8],inactive
same,outcome,[9],inactive
same,outcome,[10],inactive
same,outcome,[11],inactive
same,outcome,[12],inactive
same,outcome,[13],inactive
CC1OC1C1CCC2(C)OC2C1 (configuration not stated),outcome,[1],inactive
same,outcome,[2],inactive
same,outcome,[3],inactive
same,outcome,[4],inactive
same,outcome,[5],inactive
same,outcome,[6],inactive
same,outcome,[7],inactive
same,outcome,"CD38, CD38 (gene 952)",inactive
same,outcome,"CD40, CD40 (gene 958)",inactive
same,outcome,"CD69, CD69 (gene 969)",inactive
same,outcome,[8],inactive
same,outcome,[9],inactive
same,outcome,[10],inactive
same,outcome,[11],inactive
same,outcome,[12],inactive
same,outcome,[13],inactive
O=C(c1ccc(O)cc1)c1ccc(O)cc1O,outcome,[1],inactive
same,outcome,[2],inactive
same,outcome,[3],inactive
same,outcome,[4],inactive
same,outcome,[5],inactive
same,outcome,[6],inactive
same,outcome,[7],inactive
same,AC50,"CD38, CD38 (gene 952)",20 µM (active)
same,outcome,"CD38, CD38 (gene 952)",inactive
same,outcome,"CD40, CD40 (gene 958)",inactive
same,outcome,"CD69, CD69 (gene 969)",inactive
same,outcome,[8],inactive
same,outcome,[9],inactive
same,outcome,[10],inactive
same,outcome,[11],inactive
same,AC50,[12],14.2 µM (active)
same,outcome,[12],inactive
same,outcome,[13],inactive
C=CCOCC(O)CCl (configuration not stated),outcome,[1],inactive
same,outcome,[2],inactive
same,outcome,[3],inactive
same,outcome,[4],inactive
same,outcome,[5],inactive
same,outcome,[6],inactive
same,outcome,[7],inactive
same,outcome,"CD38, CD38 (gene 952)",inactive
same,outcome,"CD40, CD40 (gene 958)",inactive
same,outcome,"CD69, CD69 (gene 969)",inactive
same,outcome,[8],inactive
same,outcome,[9],inactive
same,outcome,[10],inactive
same,outcome,[11],inactive
same,outcome,[12],inactive
same,outcome,[13],inactive
CCCCCCCCCCCCCCCC[N+](C)(C)CC,AC50,[1],1.42 µM (active)
same,AC50,[2],2.58 µM (active)
same,outcome,[3],inactive
same,AC50,[4],2.18 µM (active)
same,AC50,[5],2.36 µM (active)
same,AC50,[6],4.58 µM (active)
same,AC50,[7],3.79 µM (active)
same,AC50,"CD38, CD38 (gene 952)",9.51 µM (active)
same,AC50,"CD40, CD40 (gene 958)",10.2 µM (active)
same,AC50,"CD69, CD69 (gene 969)",1.78 µM (active)
same,AC50,[8],2.24 µM (active)
same,AC50,[9],2.77 µM (active)
same,AC50,[10],1.94 µM (active)
same,AC50,[11],9.75 µM (active)
same,AC50,[12],0.314 µM (active)
same,AC50,[13],1.69 µM (active)
same,AC50,[14],0.536 µM (active)
same,AC50,[15],2.31 µM (active)
CCOc1nc(F)cc2nc(S(=O)(=O)Nc3c(Cl)cccc3C(=O)OC)nn12,outcome,[1],inactive
same,outcome,[2],inactive
same,outcome,[3],inactive
same,outcome,[4],inactive
same,outcome,[5],inactive
same,outcome,[6],inactive
same,outcome,[7],inactive
same,outcome,"CD38, CD38 (gene 952)",inactive
same,outcome,"CD40, CD40 (gene 958)",inactive
same,outcome,"CD69, CD69 (gene 969)",inactive
same,outcome,[8],inactive
same,outcome,[9],inactive
same,outcome,[10],inactive
same,outcome,[11],inactive
same,outcome,[12],inactive
same,outcome,[13],inactive
C#CC1(O)CC[C@H]2[C@@H]3CCC4=CCCC[C@@H]4[C@H]3CC[C@@]21C (some centres not stated),AC50,[1],29.6 µM (active)
same,AC50,[2],35.7 µM (active)
same,outcome,[3],inactive
same,AC50,[4],29 µM (active)
same,AC50,[5],31.2 µM (active)
same,AC50,[6],33.3 µM (active)
same,AC50,[7],29.9 µM (active)
same,AC50,"CD38, CD38 (gene 952)",35.1 µM (active)
same,AC50,"CD40, CD40 (gene 958)",30.2 µM (active)
same,AC50,"CD69, CD69 (gene 969)",29.7 µM (active)
same,AC50,[8],31.8 µM (active)
same,AC50,[9],35.9 µM (active)
same,AC50,[10],20 µM (active)
same,AC50,[11],20 µM (active)
same,AC50,[12],12.3 µM (active)
same,AC50,[13],28 µM (active)
same,AC50,[15],0.032 µM (active)
